# Most compounds without a hit are left out; they make up all but 7.8% or so of the library.
# Vaccinia Venus = inhibitors of vaccinia virus (Venus reporter); hit rate 0.46% among 330,000; Potency, µM (highest dose often 36.5 µM), for inactives: top-dose activity change, negative = inhibition, hits mostly inhibitors; AID 720580; Vaccinia virus Venus reporter expression, fluorescence; calls by dose curve; tested in A549 cells; note: potency is the fitted concentration of half-maximal effect; nearly all actives have a fitted effect of over 30% in size
# Marburg entry inh = Marburg virus entry inhibition | Potency, µM (highest dose often 37.8 µM), for the others: top-dose activity change, negative = inhibition, hits mostly inhibitors | Marburg virus pseudotyped entry inhibition, cell reporter | hit rate 1.8% among 300,000; calls by dose curve; tested in HEK293 cells; note: potency is the fitted concentration of half-maximal effect
# HCV inhibitor = inhibitors of hepatitis C virus infection | Huh7.5.1 HCVcc-Cre infection, luciferase reporter, 44 h | Potency, µM (series often up to 41.8 µM), for inactives: top-dose activity change, negative = inhibition, hits mostly inhibitors | hit rate 3.4% among 340,000 | AID 651820; active = well fitted inhibition curve with a large enough effect; inconclusive = small, poorly fitted or top-dose-only effect, or another doubt; inactive = no such curve, though single readings can be large or run the other way; note: potency is the fitted concentration of half-maximal effect
#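 Whole-lifecycle infectious HCVcc-Cre system; cells 1,000/well, compound then virus (~0.5 moi) added 4 h after plating, 44 h culture. Luciferase read 15 sec following 15 min substrate incubation, room temp.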
# VACV mCherry inh = inhibitors of vaccinia virus infection (mCherry reporter signal) | Vaccinia virus mCherry reporter infection, fluorescence | Potency, µM (series often up to 36.5 µM), without a hit: top-dose activity change, negative = inhibition, actives largely listed as inhibitors | hit rate 0.63% among 310,000 | AID 720579; calls by dose curve; tested in A549 cells; note: potency is the fitted concentration of half-maximal effect; nearly all actives have a fitted effect of over 35% in size
# Lassa entry inh = inhibitors of Lassa virus binding or cell entry. Lassa virus pseudotype entry inhibition, cell reporter. Potency, µM (top dose mostly 37.9 µM), without a hit: top-dose activity change, negative = inhibition, usual class: inhibitors. hit rate 1.2% among 300,000. AID 540256; calls by dose curve; tested in HEK293 cells; note: potency is the fitted concentration of half-maximal effect; nearly all actives have a fitted effect of over 50% in size
# HCMV inh = inhibitors of human cytomegalovirus | HFF cells, HCMV-luciferase reporter, 72 h; stronger effect = lower value | activity change, negative = inhibition, % at 57.5 µM | hit rate 4.5% among 410,000; in the data active = activity change below about -60%; inconclusive = no clear call, values can overlap the other calls; inactive = above about -39%
#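 Human foreskin fibroblasts infected with luciferase-reporter HCMV at MOI 1 PFU/cell, compounds at two doses. Luciferase measured 72 h post infection; normalized to buffer-only basal and Salinomycin (10uM) controls.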
# Numbers without * were called inactive; i = inactive; ? = inconclusive; . = no result shown; [ ] = another dose, or the depositor's remark. % is set by controls: 0 for no effect and ±100 for the full control effect.
SMILES,Vaccinia Venus,Marburg entry inh,HCV inhibitor,VACV mCherry inh,Lassa entry inh,HCMV inh
COc1cccc(Cn2c(Oc3cccc(C)c3)nc3c2c(=O)n(C)c(=O)n3C)c1,-8%,?,11µM*,.,?,23
COC1=CC2C(=O)C(C(c3ccccc3)C2C)C1(O)c1cccc(OC)c1 (stereo not drawn),.,15%[14.2 µM],.,.,.,.
O=C(NC(=S)NNC(=O)c1ccccc1O)c1cccs1,-1%,?,8.9µM*,?,?,?
CCC(=O)N1CCc2cc(S(=O)(=O)CCC(=O)Nc3ccc(Cl)c(C(F)(F)F)c3)ccc21,7.9µM*,2%[46.1 µM],.,5µM*,-1%[46.1 µM],-91*
COc1cccc([C@H]2Oc3ccc(OC)cc3C(=NOC[C@@H](O)COCc3ccco3)[C@H]2O)c1,.,14%[14.2 µM],.,.,.,.
COc1cc2c(cc1O)[C@@H]1Cc3ccc(OC)c(O)c3CN1CC2,-19%,.,2.5µM*,-3%,.,-15
COC(=O)C1CCCCN1Cc1ccc2c(c1)CN(C(=O)c1csc(-c3cccs3)n1)CCO2 (stereo not drawn),0%,.,.,-12%,.,.
OC(COC(c1ccc(F)cc1)c1ccc(F)cc1)CN1CCc2ccccc2C1 (stereo not drawn),?,?,?,?,-22%,-61*
O=C(NCc1ccncc1)c1cccc(S(=O)(=O)N2CCc3ccccc32)c1,.,.,11µM*,.,.,?
CCOC(=O)c1cccc(NC(=O)NC2COc3ccccc3C2)c1 (stereo not drawn),-11%,.,.,-4%,-12%[46.1 µM],-9
Cc1ccc(CCNC(=O)CCc2cn(Cc3ccccc3C)c3ccccc23)cc1,-7%,.,.,-14%,?,-17
COc1ccccc1-c1cn(-c2ccccc2)c(=S)[nH]1,.,.,-16%,.,.,-14
CC(=O)COC(=O)c1ccc2noc(-c3ccccc3)c2c1,-18%,?,-18%,i,-2%,-68*
CCC(=O)c1ccc(OCC(=O)N2CCN(CC(=O)Nc3ccccc3C(F)(F)F)CC2)cc1,-9%,?,13µM*,i,2%[46.1 µM],?
O=C(N/N=C/c1cc(Cl)ccc1O)c1ccccc1Br,.,.,?,.,.,-100*
COc1cccc(-c2onc3ccc(C(=O)/C=C/N(C)C)cc23)c1,-6%,-9%[46.1 µM],-30%,-29%,4%[46.1 µM],10
O=C(c1cccs1)N1CCC(C(=O)N2CCN(Cc3ccc4c(c3)OCO4)CC2)CC1,5%,?,-15%,-15%,-3%,?
Cn1nc(C(F)(F)F)c(C(=O)Nc2ccc(F)cc2F)c1Oc1cccc(Cl)c1,.,-8%,?,.,-2%,-20
O=C(c1ccccc1)N1CCN(CCc2ccccn2)CC1,-3%,-12%[46.1 µM],31%,?,13%,-17
CCCCCCn1c(=O)n2n(c1=O)[C@@H]1CN(S(=O)(=O)c3ccc(C)cc3)C[C@]1(O)[C@@H](OC(=O)NC1CC1)C2,-24%,.,.,?,.,7
O=C(CSc1nnc(-c2ccc(Br)cc2)o1)N1CCN(C(=O)c2ccco2)CC1,5µM*,-3%,?,0.63µM*,?,-25
CCc1cccc(CC)c1N(COC)C(=O)Cn1c(C)nc2ccccc21,-16%,.,.,-10%,-18%[46.1 µM],-65*
CN(CCOc1ccccc1)CC(=O)Nc1ccc([N+](=O)[O-])cc1Cl,-1%,1%[46.1 µM],?,14%,?,-25
COc1ccc(OC)c(C(c2nnnn2Cc2ccco2)N2CCN(C)CC2)c1 (stereo not drawn),.,.,5%,.,.,-30
Oc1ccc(CN2CCCc3ccccc32)c2cccnc12,?,?,10µM*,?,4.5µM*,.
SMILES,Vaccinia Venus,Marburg entry inh,HCV inhibitor,VACV mCherry inh,Lassa entry inh,HCMV inh
Cc1ccc(C)c(Cn2c(O)c(N=NC(=S)Nc3ccccc3F)c3ccccc32)c1,.,?,3.2µM*,.,?,4
CC(=O)C[C@H](O)CC(=O)[C@H]1OC(=O)CC/C=C\Cc2ccccc21,-8%,.,-6%,i,.,-61*
CCCCCn1c(=N)n(CC(O)COc2ccccc2OC)c2ccccc21 (stereo not drawn),?,?,11µM*,?,?,-37
O=C1NC(=S)N/C1=C/c1cccnc1,-16%,.,0%,-29%,.,-63*
Cc1cc(N2CCCC2)ccc1NC(=O)COc1cccc(C(F)(F)F)c1,.,.,13µM*,.,.,-70*
O=C(CSC1=NCCS1)Nc1ccnc2ccccc12,-29%,-29%,?,?,-21%,-73*
CC(=O)Nc1ccc2nc(NC(=O)c3ccc([N+](=O)[O-])o3)sc2c1,?,?,-21%,?,?,-102*
CCc1ccc(-n2nc3ccc(NC(=O)COc4ccc(OC)cc4)cc3n2)cc1,-9%[7.34 µM],?,.,-19%[7.34 µM],?,51
COc1cccc(CNC(=O)c2c(OC)cc(=O)n3c2CCN(C(=O)c2ccc(C)nc2)CC3)c1,0%,.,.,i,.,.
CC(=O)N(Cc1cccnc1)c1nc2c(F)cc(F)cc2s1,-17%,.,.,-19%,-16%[46.1 µM],0
Cc1nn(-c2ccccc2)c2c1C(O)n1c(nc3ccccc31)S2 (stereo not drawn),-12%,?,11µM*,i,?,40
CC(NC(=O)C(Cc1ccccc1)N1C(=O)C2C3CCC(C3)C2C1=O)c1ccccc1 (stereo not drawn),.,-1%,1%,.,?,-61*
CCOc1ccccc1NC(=S)N(CCCN1CCOCC1)Cc1cn(C)c2ccccc12,-27%,?,?,-25%,?,?
COc1cccc(NC(=O)Nc2ccc3snnc3c2)c1,?,?,.,-28%,23%[46.1 µM],-23
Fc1ccccc1CNC(=S)NC1CCCCC1,-10%,?,?,-7%,?,.
Cc1coc2c1c(C)cc1oc(=O)c(CC(=O)NCc3ccc(Cl)cc3)c(C)c12,-8%,5%[46.1 µM],.,-5%,17%[46.1 µM],3
CCCN(C(=O)c1cc2c(=O)[nH]c3ccc(C)cc3c2s1)c1ccc(CC)cc1,1%,13%[46.1 µM],.,-15%,.,-5
CN1CCN(C(=O)C2CC(=O)N(c3ccc(F)c(Cl)c3)C2)CC1 (stereo not drawn),-12%,.,9%,i,.,-20
O=C(CN1CCN(c2ccc(Cl)cc2)CC1)NCc1ccccc1,-21%,?,?,-24%,6.3µM*,-12
O=C(c1ccccc1)c1ccc(CN2C(=O)c3ccccc3C2=O)o1,-3%,12%,1%,-12%,2%,6
COc1ccc(CN2c3ccccc3C(=O)CS2(=O)=O)cc1OC,.,.,.,.,.,19
CC(=O)N1CCc2cc(S(=O)(=O)NCCC(=O)N3CCN(Cc4ccccc4)CC3)ccc21,.,3%,?,.,?,-66*
O=C(N/N=C\c1cc(Cl)ccc1O)c1ccc(S(=O)(=O)N2CCCCC2)cc1,?,?,3.5µM*,13µM*,?,-103*
Cc1ccc(-c2noc(-c3ccc(N4CCCCC4C)c([N+](=O)[O-])c3)n2)cc1 (stereo not drawn),-7%,7%[46.1 µM],.,-10%,17%[46.1 µM],-21

# Screening data as filed in PubChem BioAssay.
